# Results taken from the antibiotic and cytotoxicity screens of Wong et al. (2023).
# The campaign covered roughly 39,000 compounds. About 3,300 (8.5%) were called active. The entries come from a sample that favours actives as a whole.
# Tested on: HepG2
# Test: cytotoxicity call (relative viability < 0.9)
# Conditions: 10 µM
row,SMILES,cytotoxicity call
1,C[C@@H]1CN([C@@H](C)CO)C(=O)CCCn2cc(nn2)CO[C@@H]1CN(C)S(=O)(=O)c1ccc(-n2cccn2)cc1,inactive
2,C[C@@H]1CN([C@@H](C)CO)C(=O)c2cc(NS(=O)(=O)c3ccccc3)ccc2O[C@@H](C)CCCCO[C@@H]1CN(C)C(=O)Nc1ccc2c(c1)OCO2,inactive
3,C[C@@H]1CN([C@H](C)CO)C(=O)c2cc(NC(=O)c3ccccc3)ccc2O[C@@H](C)CCCCO[C@H]1CN(C)S(=O)(=O)c1cccs1,active
4,CC(=O)N[C@@H]1[C@@H](O)[C@H](O)[C@@H](CO)O[C@H]1O,inactive
5,C[C@H]1CN([C@@H](C)CO)C(=O)c2cc(NS(=O)(=O)c3ccccc3)ccc2O[C@H]1CN(C)S(C)(=O)=O,inactive
6,CCCC#Cc1ccc2c(c1)O[C@H](CN(C)S(=O)(=O)c1cccc(OC)c1)[C@H](C)CN([C@@H](C)CO)S2(=O)=O,inactive
7,Cc1ccccc1S(=O)(=O)N1C[C@@H](O)COC[C@H]2O[C@H](CC(=O)N3CCC(Cc4ccccc4)CC3)CC[C@@H]21,active
8,COc1ccc(S(=O)(=O)Nc2ccc3c(c2)C(=O)N([C@@H](C)CO)C[C@H](C)[C@@H](CN(C)Cc2ccc4c(c2)OCO4)OCCCC[C@@H](C)O3)cc1,inactive
9,Cc1ccc(S(=O)(=O)N2C[C@@H](O)COC[C@@H]3O[C@@H](CC(=O)NCc4ccc(Cl)c(Cl)c4)CC[C@H]32)cc1,active
10,COCC#Cc1cnc2c(c1)C(=O)N([C@@H](C)CO)C[C@H](C)[C@@H](CN(C)C(=O)Nc1ccccc1OC)O2,inactive
11,COc1ccc(S(=O)(=O)Nc2cccc3c2O[C@H](CN(C)S(=O)(=O)c2ccc(C)cc2)[C@H](C)CN([C@H](C)CO)C3=O)cc1,inactive
12,C[C@@H]1CN([C@@H](C)CO)C(=O)Cc2cc(NS(=O)(=O)c3ccc(F)cc3)ccc2O[C@@H]1CN(C)Cc1ccc(-c2ccccc2)cc1,active
13,NNC(=O)c1ccncc1,inactive
14,CCNC(=O)C[C@H]1CC[C@H]2[C@@H](COC[C@H](O)CN2C(=O)Nc2c(C)noc2C)O1,inactive
15,CO[C@H]1CN(C)C(=O)c2cc(NS(=O)(=O)c3cn(C)cn3)ccc2OC[C@H](C)N(CC2CC2)C[C@H]1C,inactive
16,COc1ccc(NC(=O)Nc2cccc3c2O[C@@H](CN(C)CC2CCCCC2)[C@H](C)CN([C@H](C)CO)C3=O)cc1,inactive
17,Cc1noc(C)c1S(=O)(=O)Nc1ccc2c(c1)CC(=O)N([C@H](C)CO)C[C@@H](C)[C@@H](CN(C)S(C)(=O)=O)O2,inactive
18,C[C@H]1CCCCO[C@@H](CN(C)Cc2ccc(C(F)(F)F)cc2)[C@@H](C)CN([C@@H](C)CO)C(=O)c2cc(NS(=O)(=O)c3ccccc3)ccc2O1,inactive
19,C[C@@H]1CCCCO[C@@H](CN(C)C(=O)Nc2ccc(C(F)(F)F)cc2)[C@H](C)CN([C@@H](C)CO)C(=O)c2cc(NS(=O)(=O)c3ccc(Cl)cc3)ccc2O1,inactive
20,C[C@@H]1CN([C@H](C)CO)C(=O)Cc2cc(NC(=O)Nc3ccc(F)cc3)ccc2O[C@@H]1CN(C)Cc1ccc(-c2ccccc2)cc1,inactive
21,CO[C@H]1O[C@H](CO)[C@@H](OC(=O)Nc2ccccc2-c2ccccc2)[C@H](OC(=O)Nc2ccc3c(c2)OCO3)[C@H]1OC(=O)Nc1ccc2c(c1)OCO2,inactive

row,SMILES,cytotoxicity call
1,C1CCC(C(C[C@H]2CCCCN2)C2CCCCC2)CC1,active
2,C[C@H]1CN([C@@H](C)CO)C(=O)c2c(c3ccccc3n2C)-c2ccccc2CO[C@@H]1CN(C)Cc1ccc(-c2ccccc2)cc1,inactive
3,O=C(C[C@@H]1CC[C@@H]2[C@H](COC[C@@H](O)CN2C(=O)c2ccc3c(c2)OCO3)O1)NCCN1CCCCC1,inactive
4,NCC1CCN(Cc2ccccc2)CC1,inactive
5,Cc1noc(C)c1NC(=O)Nc1ccc2c(c1)C(=O)N([C@H](C)CO)C[C@@H](C)[C@@H](CN(C)Cc1ccc(C(F)(F)F)cc1)OCCCC[C@@H](C)O2,inactive
6,C[C@@H]1CN([C@H](C)CO)C(=O)c2cccc(NC(=O)c3ccncc3)c2O[C@H]1CN(C)Cc1ccc2c(c1)OCO2,inactive
7,CC(C)NC(=O)N(C)C[C@H]1Oc2ccc(NC(=O)CCN3CCOCC3)cc2CC(=O)N([C@@H](C)CO)C[C@H]1C,inactive
8,C[C@H]1CN([C@@H](C)CO)C(=O)c2cccc(NC(=O)Nc3cccc4ccccc34)c2O[C@H]1CN(C)C(=O)Nc1ccccc1,inactive
9,COc1ccc(S(=O)(=O)N(C)C[C@@H]2Oc3ccc(NS(=O)(=O)c4ccc(C)cc4)cc3C(=O)N([C@H](C)CO)C[C@H]2C)cc1,inactive
10,C[C@@H]1CN([C@H](C)CO)C(=O)c2cc(NC(=O)CCCN(C)C)ccc2O[C@H]1CN(C)Cc1ccccc1,inactive
11,CCOC(=O)COc1ccc2c(=O)cc(-c3ccccc3)oc2c1,active
12,C[C@@H]1CN([C@@H](C)CO)C(=O)c2cc(NC(=O)Cn3cnnn3)ccc2O[C@@H]1CN(C)S(=O)(=O)c1ccc(F)cc1,inactive
13,C[C@@H]1CN([C@@H](C)CO)C(=O)CCCn2nncc2CO[C@@H]1CN(C)C(=O)Nc1ccccc1C(F)(F)F,inactive
14,Cc1cc2n(n1)CCN(C(=O)[C@H]1CC[C@@H](N)C1)C2,inactive
15,NC(=O)CCC(N)C(=O)O (stereo not drawn),active
16,COc1ccc([Si](C)(C)[C@H]2[C@H](CC(=O)N(CCO)Cc3ccccc3)O[C@@]3(C(=O)N(Cc4cccc(N5C(=O)c6cccc7cccc5c67)c4)c4ccccc43)[C@@H]2C)cc1,active
17,COc1c(O[C@@H]2O[C@H](CO)[C@@H](O)[C@H](O)[C@H]2O)cc2oc(-c3ccc(O)c(O)c3)c(O)c(=O)c2c1O,inactive
18,COc1ccc(CN(C)C[C@H]2OCCCC[C@@H](C)Oc3ccc(NC(=O)Nc4ccc(C(F)(F)F)cc4)cc3C(=O)N([C@@H](C)CO)C[C@H]2C)cc1,active
19,C[C@@H]1CN([C@@H](C)CO)C(=O)c2cc(NC(=O)c3ccncc3)ccc2O[C@@H](C)CCCCO[C@H]1CN(C)S(C)(=O)=O,inactive
20,C[C@@H]1CN([C@@H](C)CO)C(=O)c2cccc(NS(=O)(=O)c3ccc(F)cc3)c2O[C@@H]1CN(C)Cc1ccc(Oc2ccccc2)cc1,active
21,CN(C)CCNC(=O)c1ccccn1,inactive

row,SMILES,cytotoxicity call
1,Nc1nc(=O)c2ncn(COC(CO)CO)c2[nH]1,inactive
2,COC(=O)CN(C)c1nnc(N)s1,inactive
3,C[C@@H]1C[C@H]1C(=O)O,inactive
4,O=C(O)c1cn(-c2ccccc2)nn1,inactive
5,C[C@H](CO)N1C[C@H](C)[C@@H](CN(C)C(=O)C2CCCCC2)Oc2cc(Br)ccc2S1(=O)=O,inactive
6,c1cnc2ccc3ncccc3c2c1,inactive
7,COc1ccc(S(=O)(=O)N(C)C[C@H]2Oc3ncc(C#CC4(O)CCCC4)cc3C(=O)N([C@@H](C)CO)C[C@H]2C)cc1,inactive
8,C[C@H](CO)N1C[C@H](C)[C@@H](CN(C)C(=O)c2ccccn2)Oc2cc(Br)ccc2S1(=O)=O,inactive
9,Cc1cc(C)nc(C#N)n1,inactive
10,C[C@H](CO)N1C[C@H](C)[C@@H](CN(C)Cc2ccc(Cl)c(Cl)c2)OCCCC[C@H](C)Oc2ccc(NC(=O)Nc3ccc(C(F)(F)F)cc3)cc2C1=O,active
11,C[C@@H]1CN([C@@H](C)CO)C(=O)c2cc(NC(=O)Nc3ccc(F)cc3)ccc2O[C@@H](C)CCCCO[C@H]1CN(C)Cc1ccccc1,active
12,CCCNc1nc(Nc2ccc(C#N)cc2)ncc1C#CCCCNC(=O)[C@H](C)N(C)C(=O)/C=C/CN(C)C,active
13,COc1ccc(-c2cc(C(F)F)nn2-c2ccc(S(N)(=O)=O)cc2)cc1F,inactive
14,COc1ccc(CN(C)C[C@H]2OCCCC[C@@H](C)Oc3ccc(NC(=O)Nc4ccc(F)cc4)cc3C(=O)N([C@H](C)CO)C[C@H]2C)cc1,active
15,COc1ccc(S(=O)(=O)N(C)C[C@@H]2Oc3cc(-c4ccccc4OC)ccc3S(=O)(=O)N([C@H](C)CO)C[C@H]2C)cc1,inactive
16,C[C@H]1CN([C@@H](C)CO)C(=O)Cc2cc(NS(=O)(=O)c3cccs3)ccc2O[C@H]1CN(C)S(=O)(=O)c1ccccc1,inactive
17,C[C@H]1CN([C@@H](C)CO)C(=O)CCCn2cc(nn2)CO[C@@H]1CN(C)C(=O)Nc1cccc(Oc2ccccn2)c1,inactive
18,N[C@@H](Cc1ccc(O)c(O)c1)C(=O)O,inactive
19,CC(C)C(=O)Oc1ccc(CO)cc1C(CCN(C(C)C)C(C)C)c1ccccc1.O=C(O)C=CC(=O)O (stereo not drawn),active
20,Cc1ccc(S(=O)(=O)Nc2ccc3c(c2)C(=O)N([C@H](C)CO)C[C@@H](C)[C@H](CN(C)C(=O)Nc2ccccc2)OCCCC[C@@H](C)O3)cc1,inactive
